Measurements reported in PubChem BioAssay (EPA / NIEHS).
Results filed as inconclusive are left out. Where a structure was tested more than once in an assay, its records may differ in their call. Calls of active or inactive are those of the source. How the source made its calls, unless noted: active means hit-call score of the fitted dose curve at least 0.9, where 1 is the maximum; inconclusive means response in the unintended direction; inactive means score below 0.9.

Columns and labels:
[1] = target: Agonist Androgen Response Element (ARE), AR (gene 367) (UniProt P10275); experiment: OT_AR_ARELUC_AG_1440: Odyssey Thera (OT) 24-hour CHO-K1 Luciferase Assay for Agonist Androgen Response Element (ARE) (AID 2283379)
Method in brief: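 Seed CHO-K1 cells; dose compounds for 24 h; add D-luciferin plus ATP in PBS; read luminescence. Signal increase relative to vehicle defines agonist activity, with at least 3 replicate wells per sample.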

[2] = target: Estrogen receptor beta (Homo sapiens) (UniProt Q92731); experiment: OT_ER_ERbERb_1440: Odyssey Thera (OT) 24-hour HEK293T Protein-Complementation Assay for Estrogen Receptor-beta/-beta Homodimer (AID 2283380);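 further: fluorescence gain from ER beta LBD homodimer complementation read by laser scanning cytometry; scored as signal increase over DMSO baseline for both agonists and antagonists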
Method in brief: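 HEK293T cells stably expressing human ER-beta LBD (aa 310-547) PCA homodimer pair, dosed 24 h; formaldehyde-fixed, Draq5-stained. Readout: increase in nuclear (agonist) or nuclear plus cytoplasmic (antagonist) fluorescence intensity versus DMSO, gain-of-signal fitting.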

[3] = target: Bile acid receptor (Homo sapiens) (UniProt Q96RI1); experiment: OT_FXR_FXRSRC1_0480: Odyssey Thera (OT) 8-hour HEK293T Protein-Complementation Assay for Farnesoid X receptor/SRC-1 Co-activator (AID 2283383)
Method in brief: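 Co-activator recruitment to FXR was measured in living HEK293T cells, where interaction of the two fused partners restored an active fluorescent reporter. Signal gain after 8 h treatment was referenced to DMSO.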

[4] = target: Bile acid receptor (Homo sapiens) (UniProt Q96RI1); experiment: OT_FXR_FXRSRC1_1440: Odyssey Thera (OT) 24-hour HEK293T Protein-Complementation Assay for Farnesoid X receptor/SRC-1 Co-activator (AID 2283384)
Method in brief: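 Cell-based binding reporter: interaction of FXR with SRC-1 brings reporter fragments together, giving a fluorescence signal read 24 h after dosing of HEK293T cells.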

[5] = target: Retinoic acid receptor RXR-alpha (Homo sapiens) (UniProt P19793); experiment: OT_NURR1_NURR1RXRa_0480: Odyssey Thera (OT) 8-hour HEK293T Protein Complementation Assay for Nurr1/retinoid X receptor (RXR) (AID 2283385)
Method in brief: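 Compounds are applied to HEK293T cells carrying Nurr1 and RXRα linked to reporter fragments. After 8 h, fluorescence intensity reports heterodimer formation, with DMSO as baseline.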

[6] = target: Retinoic acid receptor RXR-alpha (Homo sapiens) (UniProt P19793); experiment: OT_NURR1_NURR1RXRa_1440: Odyssey Thera (OT) 24-hour HEK293T Protein Complementation Assay for Nurr1/retinoid X receptor (RXR) (AID 2283386)
Method in brief: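 Measured as fluorescence from a reconstituted split reporter, this 24 h HEK293T complementation assay scores compound-induced gain of Nurr1/RXRα association relative to DMSO.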

[7] = target: Peroxisome proliferator-activated receptor gamma (Homo sapiens) (UniProt P37231); experiment: OT_PPARg_PPARgSRC1_0480: Odyssey Thera (OT) 8-hour Protein-Complementation Assay for Peroxisome Proliferator-activated Receptor Gamma / SRC-1 Co-activator (AID 2283387);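 further: nuclear to cytoplasmic split Venus YFP fluorescence ratio reporting PPARg SRC-1 interaction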
Method in brief: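 Protein-fragment complementation of split Venus YFP reports PPARg/SRC-1 interaction in HEK293T (transfected 48 h before treatment), exposed 8 h. Readout: N/C fluorescence ratio at 488 nm from imaging, Draq5 for segmentation, positive fit relative to DMSO.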

[8] = target: Peroxisome proliferator-activated receptor gamma (Homo sapiens) (UniProt P37231); experiment: OT_PPARg_PPARgSRC1_1440: Odyssey Thera (OT) 24-hour Protein-Complementation Assay for Peroxisome Proliferator-activated Receptor Gamma/ SRC-1 Co-activator (AID 2283388);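 further: nuclear to cytoplasmic ratio of reconstituted Venus YFP fluorescence in fixed imaged cells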
Method in brief: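 Readout: nuclear-to-cytoplasmic 488 nm fluorescence ratio, ≥350 cells per image, 8 images per well, after 24 h compound exposure of HEK293T expressing PPARg/SRC-1 split-YFP fusions. Activity fitted in positive direction against DMSO.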

[9] = target: Estrogen receptor (Homo sapiens) (UniProt P03372); experiment: OT_ERa_GFPERaERE_0480: Odyssey Thera (OT) 8-hour HeLa Transcription Induction Assay for Estrogen Receptor (AID 2283381; active means hit-call score of the fitted dose curve at least 0.9, where 1 is the maximum; inactive means score below 0.9)
Method in brief: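 Cells (HeLa) receive compound; after 8 h, reporter fluorescence is imaged and quantified by high-content analysis. Gain-of-signal relative to DMSO gives the endpoint.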

[10] = target: mouse Estrogen Receptor alpha (Era), Esr1 (gene 13982) (UniProt P19785); experiment: NVS_NR_mERa: NovaScreen (NVS) Nuclear Receptor Binding Assay for mouse Estrogen Receptor alpha (Era) (AID 2283378);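 further: hit means loss of bound radioligand signal relative to DMSO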
Method in brief: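 Filter scintillation counts of bound radioligand, measured 18 h post-dose, gave the readout; decreased signal relative to DMSO controls indicated displacement from mouse Era. Primary screen ran in duplicate at 25 uM; active chemicals were retested across concentrations.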

[11] = target: Estrogen receptor (Homo sapiens) (UniProt P03372); experiment: OT_ERa_GFPERaERE_0120: Odyssey Thera (OT) 2-hour HeLa Transcription Induction Assay for Estrogen Receptor (AID 2283382)
Method in brief: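 Measures ESR1 pathway reporter gain-of-signal in HeLa cells after a 2-hour treatment, detected as fluorescent protein induction by microscopy, DMSO as baseline.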

[12] = CEETOX_H295R_11DCORT: CeeTox H295R High-throughput Steroidogenesis Assay for 11-Deoxycortisol (11DCORT) (AID 2283432; active means hit-call score of the fitted dose curve at least 0.9, where 1 is the maximum; inactive means score below 0.9;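 on AC50: 11-deoxycortisol secreted into the medium measured by LC-MS/MS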); details: actives raise or lower the signal
Method in brief: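 Human adrenal H295R cells were prestimulated with 10 uM forskolin for 48 h, then exposed to test chemical (0.1% DMSO final) for 48 h. Medium 11-deoxycortisol was quantified by MTBE extraction and HPLC-MS/MS; bidirectional fitting relative to DMSO.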

[13] = CEETOX_H295R_OHPREG: CeeTox H295R High-throughput Steroidogenesis Assay for OH-Pregnenolone (OHPREG) (AID 2283434; active means hit-call score of the fitted dose curve at least 0.9, where 1 is the maximum; inactive means score below 0.9); details: actives raise or lower the signal
Method in brief: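 Human adrenal H295R cells were prestimulated 48 h with 10 uM forskolin, then exposed 48 h to chemical in 0.1% DMSO. Medium 17alpha-hydroxypregnenolone was quantified by HPLC-MS/MS after MTBE extraction; bidirectional fitting versus DMSO baseline.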

[14] = CEETOX_H295R_OHPROG: CeeTox H295R High-throughput Steroidogenesis Assay for OH-Progesterone (OHPROG) (AID 2283435; active means hit-call score of the fitted dose curve at least 0.9, where 1 is the maximum; inactive means score below 0.9;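 on AC50: 17alpha-hydroxyprogesterone secreted into medium measured by HPLC-MS/MS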); details: actives raise or lower the signal
Method in brief: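 Secreted 17alpha-hydroxyprogesterone is read by tandem MS from media of forskolin-primed H295R cells dosed with chemical for 48 h. Activity is fitted in both directions against DMSO baseline; cytotoxic concentrations are re-tested diluted.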

[15] = CEETOX_H295R_CORTIC: CeeTox H295R High-throughput Steroidogenesis Assay for Corticosterone (CORTIC) (AID 2283437; active means hit-call score of the fitted dose curve at least 0.9, where 1 is the maximum; inactive means score below 0.9;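 further: corticosterone secreted into medium quantified by mass spectrometry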); details: actives raise or lower the signal
Method in brief: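 H295R cells were prestimulated 48 h with 10 uM forskolin, then exposed 48 h to test chemical in 0.1% DMSO. Medium corticosterone was MTBE-extracted and quantified by HPLC-MS/MS; bidirectional fit versus DMSO baseline.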

[16] = CEETOX_H295R_CORTISOL: CeeTox H295R High-throughput Steroidogenesis Assay for Cortisol (AID 2283438; active means hit-call score of the fitted dose curve at least 0.9, where 1 is the maximum; inactive means score below 0.9;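 further: cortisol secreted into medium quantified by LC-MS/MS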); details: actives raise or lower the signal
Method in brief: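 Human adrenocortical H295R cells (passage ≤10) received test chemicals for 48 h after forskolin priming. Secreted cortisol was measured by LC-MS/MS.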

[17] = CEETOX_H295R_DOC: CeeTox H295R High-throughput Steroidogenesis Assay for DOC (AID 2283439; active means hit-call score of the fitted dose curve at least 0.9, where 1 is the maximum; inactive means score below 0.9); details: actives raise or lower the signal
Method in brief: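 Secreted DOC was quantified from H295R media by HPLC-MS/MS after 48 h chemical exposure following 48 h forskolin (10 uM) prestimulation. Values were fitted in both directions relative to DMSO, the negative control and baseline.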

[18] = CEETOX_H295R_ESTRADIOL: CeeTox H295R High-throughput Steroidogenesis Assay for Estradiol (AID 2283440; active means hit-call score of the fitted dose curve at least 0.9, where 1 is the maximum; inactive means score below 0.9;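 further: estradiol secreted into medium quantified by LC-MS/MS after dansyl derivatisation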); details: actives raise or lower the signal
Method in brief: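 H295R, 48 h forskolin (10 uM) prestim → 48 h compound, 0.1% DMSO final. Estradiol in medium: MTBE extraction, dansyl chloride derivatization, LC-MS/MS. Fit bidirectional vs DMSO baseline; MTT viability in same wells.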

[19] = CEETOX_H295R_ESTRONE: CeeTox H295R High-throughput Steroidogenesis Assay for Estrone (AID 2283441; active means hit-call score of the fitted dose curve at least 0.9, where 1 is the maximum; inactive means score below 0.9;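 further: estrone secreted into medium measured by LC-MS/MS after dansyl derivatization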); details: actives raise or lower the signal
Method in brief: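 H295R cells; 48 h forskolin (10 uM) prestimulation; 48 h compound exposure, 0.1% DMSO final. Medium estrone: MTBE extraction, dansyl derivatization, HPLC-MS/MS. Bidirectional fit vs DMSO.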

[20] = CEETOX_H295R_ANDR: CeeTox H295R High-throughput Steroidogenesis Assay for Androstenedione (ANDR) (AID 2283436; active means hit-call score of the fitted dose curve at least 0.9, where 1 is the maximum; inactive means score below 0.9); details: actives raise or lower the signal
Method in brief: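 H295R human adrenal cells (passages ≤10) were exposed to test chemicals for 48 h; androstenedione in medium was MTBE-extracted and quantified by HPLC-MS/MS against a 7-point standard curve. Bidirectional fitting used DMSO as baseline.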

Measured: AC50

Sequence of Peroxisome proliferator-activated receptor gamma (Homo sapiens) (P37231 whole entry, looked up, the tested form may be a part): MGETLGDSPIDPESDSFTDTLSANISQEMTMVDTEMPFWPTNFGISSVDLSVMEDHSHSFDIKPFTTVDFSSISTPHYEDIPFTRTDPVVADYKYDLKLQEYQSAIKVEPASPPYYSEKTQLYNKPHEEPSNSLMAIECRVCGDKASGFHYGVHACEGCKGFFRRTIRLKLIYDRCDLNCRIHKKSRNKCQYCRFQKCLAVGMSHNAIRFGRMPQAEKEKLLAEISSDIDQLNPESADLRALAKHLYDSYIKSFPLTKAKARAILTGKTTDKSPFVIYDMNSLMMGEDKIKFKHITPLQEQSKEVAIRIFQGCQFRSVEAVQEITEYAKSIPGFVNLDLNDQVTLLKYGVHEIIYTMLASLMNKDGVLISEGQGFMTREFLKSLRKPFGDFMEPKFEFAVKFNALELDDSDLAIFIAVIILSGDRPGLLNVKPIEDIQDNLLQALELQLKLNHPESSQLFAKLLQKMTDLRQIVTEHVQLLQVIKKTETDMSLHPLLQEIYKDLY
Sequence of Retinoic acid receptor RXR-alpha (Homo sapiens) (P19793 whole entry, looked up, the tested form may be a part): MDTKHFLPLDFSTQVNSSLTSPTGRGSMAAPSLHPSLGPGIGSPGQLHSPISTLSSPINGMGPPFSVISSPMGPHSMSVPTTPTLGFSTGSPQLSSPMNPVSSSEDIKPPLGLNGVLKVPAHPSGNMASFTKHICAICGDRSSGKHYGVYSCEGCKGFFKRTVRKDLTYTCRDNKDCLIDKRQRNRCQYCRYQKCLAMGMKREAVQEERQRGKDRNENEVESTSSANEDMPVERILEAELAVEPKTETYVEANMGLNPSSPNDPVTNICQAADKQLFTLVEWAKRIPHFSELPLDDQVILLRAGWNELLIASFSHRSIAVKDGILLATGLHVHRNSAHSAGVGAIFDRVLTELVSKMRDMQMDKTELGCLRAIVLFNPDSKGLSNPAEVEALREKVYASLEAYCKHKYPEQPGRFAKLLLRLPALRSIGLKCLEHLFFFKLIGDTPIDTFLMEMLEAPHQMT
Sequence of Estrogen receptor beta (Homo sapiens) (Q92731 whole entry, looked up, the tested form may be a part): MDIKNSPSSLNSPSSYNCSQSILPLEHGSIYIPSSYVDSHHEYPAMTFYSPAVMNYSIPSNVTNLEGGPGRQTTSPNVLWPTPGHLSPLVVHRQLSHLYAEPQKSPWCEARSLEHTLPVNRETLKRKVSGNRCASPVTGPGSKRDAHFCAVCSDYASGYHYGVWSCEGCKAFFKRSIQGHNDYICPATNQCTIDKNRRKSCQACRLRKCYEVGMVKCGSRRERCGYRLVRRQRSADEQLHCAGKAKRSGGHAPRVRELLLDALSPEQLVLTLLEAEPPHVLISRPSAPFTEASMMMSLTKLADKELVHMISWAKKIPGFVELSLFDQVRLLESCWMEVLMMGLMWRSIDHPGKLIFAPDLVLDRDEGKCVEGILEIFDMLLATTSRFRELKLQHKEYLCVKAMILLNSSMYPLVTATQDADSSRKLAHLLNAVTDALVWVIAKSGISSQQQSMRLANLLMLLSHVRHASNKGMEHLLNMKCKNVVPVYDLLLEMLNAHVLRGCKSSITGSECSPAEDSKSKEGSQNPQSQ
Sequence of Bile acid receptor (Homo sapiens) (Q96RI1 whole entry, looked up, the tested form may be a part): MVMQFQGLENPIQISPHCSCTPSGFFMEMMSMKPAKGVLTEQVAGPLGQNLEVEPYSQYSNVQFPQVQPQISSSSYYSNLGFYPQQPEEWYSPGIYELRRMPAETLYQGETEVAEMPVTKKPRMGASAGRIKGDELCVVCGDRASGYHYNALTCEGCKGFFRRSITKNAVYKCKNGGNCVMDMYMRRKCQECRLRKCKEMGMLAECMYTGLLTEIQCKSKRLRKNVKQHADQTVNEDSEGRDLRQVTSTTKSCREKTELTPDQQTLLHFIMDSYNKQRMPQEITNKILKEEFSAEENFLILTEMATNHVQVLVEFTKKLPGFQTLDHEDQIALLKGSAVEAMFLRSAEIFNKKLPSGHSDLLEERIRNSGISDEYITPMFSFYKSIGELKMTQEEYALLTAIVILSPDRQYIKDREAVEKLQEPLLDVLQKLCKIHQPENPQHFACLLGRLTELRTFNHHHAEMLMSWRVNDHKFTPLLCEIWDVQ
Sequence of Estrogen receptor (Homo sapiens) (P03372 whole entry, looked up): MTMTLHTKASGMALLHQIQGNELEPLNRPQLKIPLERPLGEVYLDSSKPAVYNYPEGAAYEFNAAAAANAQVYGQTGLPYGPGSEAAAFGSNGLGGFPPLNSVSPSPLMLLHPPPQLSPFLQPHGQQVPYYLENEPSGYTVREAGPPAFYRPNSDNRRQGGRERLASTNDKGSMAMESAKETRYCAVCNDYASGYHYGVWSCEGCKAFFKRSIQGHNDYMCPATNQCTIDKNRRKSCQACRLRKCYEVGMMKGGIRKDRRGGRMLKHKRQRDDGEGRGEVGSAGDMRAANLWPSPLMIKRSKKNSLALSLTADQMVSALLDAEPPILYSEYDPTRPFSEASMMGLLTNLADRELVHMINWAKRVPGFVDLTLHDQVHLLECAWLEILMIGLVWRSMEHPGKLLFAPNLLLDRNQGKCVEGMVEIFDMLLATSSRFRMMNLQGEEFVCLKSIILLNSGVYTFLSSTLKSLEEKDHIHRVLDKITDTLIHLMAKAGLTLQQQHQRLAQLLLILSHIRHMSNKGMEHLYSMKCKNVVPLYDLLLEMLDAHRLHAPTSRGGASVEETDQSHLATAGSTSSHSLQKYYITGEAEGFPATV
Sequence of Agonist Androgen Response Element (ARE), AR (gene 367) (P10275 whole entry, looked up): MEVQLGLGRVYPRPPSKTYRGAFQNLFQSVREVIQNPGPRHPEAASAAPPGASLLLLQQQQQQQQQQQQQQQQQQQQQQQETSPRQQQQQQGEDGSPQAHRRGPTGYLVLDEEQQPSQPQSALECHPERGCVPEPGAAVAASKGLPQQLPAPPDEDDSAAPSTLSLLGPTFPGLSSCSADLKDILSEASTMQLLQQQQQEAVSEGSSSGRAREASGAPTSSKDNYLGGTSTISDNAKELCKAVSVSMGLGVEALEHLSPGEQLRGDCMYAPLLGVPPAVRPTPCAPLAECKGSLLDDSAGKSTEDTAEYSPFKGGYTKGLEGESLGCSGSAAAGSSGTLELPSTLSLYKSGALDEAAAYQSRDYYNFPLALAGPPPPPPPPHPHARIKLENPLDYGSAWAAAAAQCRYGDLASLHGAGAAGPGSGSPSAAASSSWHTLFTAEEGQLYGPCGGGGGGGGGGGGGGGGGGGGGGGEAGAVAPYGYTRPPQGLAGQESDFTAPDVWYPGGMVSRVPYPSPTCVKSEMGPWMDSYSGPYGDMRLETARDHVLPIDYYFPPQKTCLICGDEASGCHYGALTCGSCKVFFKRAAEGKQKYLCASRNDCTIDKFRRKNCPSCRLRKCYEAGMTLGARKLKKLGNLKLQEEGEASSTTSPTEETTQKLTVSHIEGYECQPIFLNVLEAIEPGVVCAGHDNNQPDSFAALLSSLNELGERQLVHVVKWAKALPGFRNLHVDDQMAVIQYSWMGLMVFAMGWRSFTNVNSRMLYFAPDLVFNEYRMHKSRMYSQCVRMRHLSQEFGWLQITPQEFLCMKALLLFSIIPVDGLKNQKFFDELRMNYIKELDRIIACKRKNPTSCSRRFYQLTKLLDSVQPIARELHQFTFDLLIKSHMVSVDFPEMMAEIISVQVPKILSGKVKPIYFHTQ
Sequence of mouse Estrogen Receptor alpha (Era), Esr1 (gene 13982) (P19785 whole entry, looked up): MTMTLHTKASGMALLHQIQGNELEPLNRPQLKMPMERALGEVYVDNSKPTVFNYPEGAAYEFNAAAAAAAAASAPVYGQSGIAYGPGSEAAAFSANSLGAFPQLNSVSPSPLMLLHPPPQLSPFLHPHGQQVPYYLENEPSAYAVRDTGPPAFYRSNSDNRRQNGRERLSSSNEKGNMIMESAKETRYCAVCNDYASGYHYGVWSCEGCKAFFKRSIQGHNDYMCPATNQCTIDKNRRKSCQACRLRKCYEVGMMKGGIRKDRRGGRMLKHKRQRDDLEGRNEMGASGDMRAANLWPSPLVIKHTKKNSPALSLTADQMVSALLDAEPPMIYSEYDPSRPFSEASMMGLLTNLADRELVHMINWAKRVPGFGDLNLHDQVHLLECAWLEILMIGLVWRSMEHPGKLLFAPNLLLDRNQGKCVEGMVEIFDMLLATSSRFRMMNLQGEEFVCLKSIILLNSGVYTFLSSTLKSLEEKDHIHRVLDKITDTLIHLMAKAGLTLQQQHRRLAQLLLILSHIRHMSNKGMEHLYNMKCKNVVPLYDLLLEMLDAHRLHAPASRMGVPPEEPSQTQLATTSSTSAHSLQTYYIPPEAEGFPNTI

COc1ccc(-c2ccccc2)cc1NNC(=O)OC(C)C
inactive: [1] | [2] | [3] | [4] | [5] | [6] | [7] | [8]

Nc1c(Cl)c(F)nc(OCC(=O)O)c1Cl
inactive: [1] | [2] | [9] | [6] | [7] | [8]

CCCC(=NOCC)C1=C(O)CC(CC(C)SCC)CC1=O (stereo unspecified)
active: [19] 0.554 µM
not listed: [1] | [3] | [4] | [9] | [20]
inactive: all other assays above

CCN(CC)c1nc(C)cc(OP(=S)(OC)OC)n1
active: [2] 50 µM | [15] 24.7 µM | [17] 36.2 µM | [18] 1.22 µM | [19] 1.62 µM
not listed: [1] | [3] | [4] | [9] | [10] | [20]
inactive: all other assays above

COCC(=O)N(c1c(C)cccc1C)C(C)C(=O)OC (stereo unspecified)
not listed: [1] | [10] | [11] | [12] | [15] | [16] | [17] | [20]
inactive: all other assays above

CCOC(=O)C(C)OC(=O)c1cc(Oc2ccc(C(F)(F)F)cc2Cl)ccc1[N+](=O)[O-] (stereo unspecified)
not listed: [1] | [3] | [4] | [10] | [20]
inactive: all other assays above

Clc1cccc(C(Cl)(Cl)Cl)n1
inactive: [1] | [2] | [9] | [11] | [3] | [4] | [5] | [6] | [7] | [8]

CCNP(=S)(OC)O/C(C)=C/C(=O)OC(C)C (stereo unspecified)
active: [12] 65.9 µM | [13] 61.8 µM | [15] 50 µM | [17] 50 µM
not listed: [1] | [3] | [4] | [10] | [11] | [20]
inactive: all other assays above

C=CCOC(=O)C(C)(C)OC(=O)c1cc(-n2c(=O)cc(C(F)(F)F)n(C)c2=O)ccc1Cl
inactive: [2] | [9] | [11] | [5] | [6] | [7] | [8]

COC(=O)N(C(=O)N1CO[C@@]2(C(=O)OC)Cc3cc(Cl)ccc3C2=N1)c1ccc(OC(F)(F)F)cc1
inactive: [1] | [2] | [9] | [11] | [5] | [6] | [7] | [8]

COC(=O)c1c(C(F)F)nc(C(F)(F)F)c(C2=NCCS2)c1CC(C)C
inactive: [1] | [11] | [5] | [6] | [7] | [8]
active: [2] 43.7 µM

Cc1cnc(C2=NC(C)(C(C)C)C(=O)N2)c(C(=O)O)c1 (stereo unspecified)
inactive: [1] | [2] | [11] | [5] | [6] | [7] | [8]

CSC(=O)c1c(C(F)F)nc(C(F)(F)F)c(C(=O)SC)c1CC(C)C
active: [2] 21.5 µM | [6] 69.6 µM
inactive: [9] | [11] | [5] | [6] | [7] | [8]

CC1(C)C(C=C(Cl)Cl)C1C(=O)OC(C#N)c1cccc(Oc2ccccc2)c1 (stereo unspecified)
not listed: [1] | [3] | [4] | [10] | [11] | [20]
inactive: all other assays above

COP(=S)(OC)SCn1nnc2ccccc2c1=O
inactive: [10] | [1] | [2] | [7] | [8] | [13] | [20] | [18] | [19]
active: [14] 2.27 µM

CCOc1nc(C(Cl)(Cl)Cl)ns1
inactive: [2] | [9] | [11] | [5] | [6] | [7] | [8] | [13] | [14] | [18] | [19]
